# High-throughput results: PubChem BioAssay, National Center for Advancing Translational Sciences (NCATS)
# ATXN viability – reduces viability in counter-screen for ATXN expression inhibitors | hit rate 0.49% among 400,000 | S2 cells (HEK-293 line with an ATXN2-luciferase reporter) viability, CellTiter-Fluor protease fluorescence, 24 h | Potency, µM (doses to about 56.7 µM), hits mostly cytotoxic; further: nearly all actives have a fitted effect of over 40% in size
# ATXN2 expr inh – inhibitors of ATXN2 expression; HEK-293 ATXN2-luciferase reporter, luminescence, 24 h; Potency, µM (series often up to 57 µM), for inactives: top-dose activity change, negative = inhibition, hits mostly inhibitors; hit rate 0.72% among 360,000; AID 1745845; further: on the % scale 0 is the no-effect control and ±100 the full control effect; nearly all actives have a fitted effect of over 55% in size
#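 qHTS (up to 57 uM final) was run with 24 h compound exposure of reporter cells at 37 °C. Each well was multiplexed: SteadyGlo luminescence measured ATXN2-luciferase expression after a fluorogenic Gly-Phe-AFC viability readout (25 uM final).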
# TGFb inhibitor – blocks TGF-b signaling. HepG2 CAGA-GFP TGF-b/SMAD3 reporter, GFP fluorescence, 18 h; TGF-beta stimulated, 500 pg/mL final. Potency, µM (doses to about 46.1 µM), inactives show top-dose activity, negative = inhibition, hits mostly inhibitors. hit rate 1.2% among 410,000. AID 588855; further: on the % scale 0 is the no-effect control and ±100 the full control effect; nearly all actives have a fitted effect of over 65% in size
#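 TGF-beta reporter screen: HEPG2 CAGA-GFP, 1% FBS, 500 pg/mL TGF-beta final, 18 h; per-cell GFP summed per well; curves fitted and categorized by class.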
# HepG2 viability – HepG2 cytotoxicity, counter-screen for TGF-b inhibitors; HepG2 CAGA-GFP viability, ATP luminescence, 18 h; Potency, µM (doses to about 46.1 µM), for inactives: at the top dose activity change, negative = cytotoxicity, hits mostly cytotoxic; hit rate 0.76% among 410,000; AID 588856
#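 HepG2 CAGA-GFP cells (1000/well, DMEM with 1% FBS) received compound, then TGF-beta at 500 pg/mL final, and were incubated 18 hours at 37 degrees C. Viability was read by CellTiter-Glo luminescence. Media-only wells were set as complete cell-killing and DMSO as no toxicity.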
# * marks the source's active call; other numbers are inactive results; i = inactive; ? = inconclusive; . = no result shown; ! = a repeat was not active. Hits are enriched below; roughly 2.3% of the tested compounds scored in any of these assays. The call rests on the fitted dose curve; in most records, active means well fitted curve in the direction sought with a large enough effect; inconclusive means small, poorly fitted or top-dose-only effect, or another doubt; inactive means no such curve, though single readings can be large; an effect the other way counts as inactive or inconclusive. Potency means the concentration at half of the fitted maximal effect.
SMILES,ATXN viability,ATXN2 expr inh,TGFb inhibitor,HepG2 viability
Cc1ccc2sc(N(CCCN(C)C)C(=O)c3ccc(Br)s3)nc2c1C,.,20µM*,?,13µM*
Cc1ccc(C)c(N(CC(=O)NC2CCCC2)C(=O)c2oc(C(C)(C)C)cc2C)c1,?,?,?,22µM*
Cc1ccc(C(=O)NCCN2C3=NC[C@H](Cc4ccc(O)cc4)N3C[C@H]2Cc2ccc(O)cc2)cc1Br,i,10%,-12%,-19%
CCCCN(C)CC(O)Cn1cc(/C=C/C(=O)c2ccc(OC)c(OC)c2)c2ccccc21 (centres undefined),.,22µM*,?,-98%
Cc1cc(N/N=C/c2ccc(Cl)cc2)nc(NCc2ccccc2)n1,?,0%,?,-60%
Cc1ccc(C)c(N2CCN(C(=O)c3noc4c3CCCCC4)CC2)c1,.,.,13µM*,-27%
COc1cccc(/C=N/Nc2nc(Nc3ccccc3)nc(-n3nc(C)cc3C)n2)c1O,?,?,1.6µM*,-43%
Cn1c(-c2ccncc2)nc2cc(C(=O)N3CCCC3c3nccs3)cc(NC(=O)C3CCC3)c21 (centres undefined),i,.,.,.
O=C(CNc1cccc2ccccc12)N/N=C/c1ccc([N+](=O)[O-])o1,?,?,6.3µM*,7.9µM*
O=C(NCC(c1ccc2c(c1)OCO2)N1CCN(c2ccccc2F)CC1)c1ccccc1F (centres undefined),?,-15%,10µM*,-4%
Cc1nn(-c2ccccc2)c(C)c1CC(=O)NCC1Cc2cc(-c3cncnc3)ccc2O1 (centres undefined),i,.,.,.
O=C(CSc1nc(-c2cccs2)cc(C(F)(F)F)n1)Nc1cc(OCC(F)(F)F)cc([N+](=O)[O-])c1,16µM*,?,-5%,19%
COc1ccc(-c2nnc3ccc(SC(C)C)nn23)cc1OC,.,.,?,-37%
CCOC(=O)c1c(C)oc2ncnc(N3CCN(c4cccc(Cl)c4)CC3)c12,?,?,11µM*,-46%
CC(C)C(N)c1csc(NC(=O)Nc2cccc(C(F)(F)F)c2)n1 (centres undefined),.,?,?,-99%
CCCCc1nn2c(=O)cc(COC(=O)c3ccc(NC(=O)c4cccs4)cc3)nc2s1,.,.,-12%,-25%
O=S(=O)(c1ccccc1Br)N1CCN(c2nc(-c3ccccc3)nc3ccccc23)CC1,.,.,5%,7%
CCCCCCCCCCCCCCCC(C)C1=NCCN1 (centres undefined),.,.,-1%,-4%
Cc1cc(-c2ccc(S(=O)(=O)Nc3ccc(C#N)cc3)s2)on1,i,14%,-5%,-6%
COc1ccc2nc(/N=C/c3c(C)[nH]n(-c4ccc(C)cc4)c3=O)sc2c1,i,4%,-23%,8.9µM*
Cc1cccc(C)c1-n1nnnc1SCc1nc(N)nc(N(C)C)n1,i,-16%,5.6µM*,-61%
COc1ccc(OC)c(CN2CCCC(c3nc(C)ncc3-c3ccc(F)cc3)C2)c1 (centres undefined),i,.,.,.
OCC[N+]1(CCc2ccccc2)CCOCC1,.,.,-18%,-26%
S=c1[nH]c(=S)c2[nH]cnc2[nH]1,.,.,11%,-5%
CC1CC(C)CN(c2oc(-c3ccc(OCc4ccccc4Cl)cc3)nc2C#N)C1 (centres undefined),.,.,1%,-2%
SMILES,ATXN viability,ATXN2 expr inh,TGFb inhibitor,HepG2 viability
C=CCNc1c(O)cc2c(O)c1C[C@@H](C)C[C@H](OC)[C@@H](O)[C@@H](C)C=C(C)[C@H](OC(N)=O)[C@@H](OC)C=CC=C(C)C(=O)N2,.,0.77µM*,.,.
Cc1ccc(-c2nnc(Nc3ccc(O)cc3)c3ccccc23)cc1S(=O)(=O)NCC1CCCO1 (centres undefined),?,-24%,6.3µM*,5%
CCC(=O)NCc1nc(-c2cccc(NC(=O)c3ccc(C)s3)c2)oc1C,i,.,.,.
NC(=O)c1cc([N+](=O)[O-])c(Cl)cc1NCc1ccccn1,?,-36%,-15%,3%
CCc1nnc(NC(=O)CSc2ncnc3c2oc2ccccc23)s1,i,-3%,-4%,0%
O=C(Nc1cnn(Cc2ccc(Cl)cc2Cl)c1)c1noc2c1CCCC2,?,-15%,16µM*,-2%
COc1ccc(C#Cc2cccc(-c3nc(C(=O)NCc4ccc(Oc5ccccc5)cc4)cc4c3[C@@H](CCO)N(S(=O)C(C)(C)C)C4)c2)cc1OC (some centres undefined),32µM*,?,?,16µM*
COC(=O)c1ccccc1NC(=O)c1cc[n+](C)cc1,i,1%,0%,5.6µM*
C=C1[C@@H](O)[C@@H]2O[C@]3(CC[C@H](/C=C/[C@@H](C)[C@@H]4CC(C)=CC5(O[C@H](C[C@@](C)(O)C(=O)OC)CC[C@H]5O)O4)O3)CC[C@H]2O[C@@H]1[C@@H](O)C[C@H](C)[C@H]1OC2(CCCCO2)CC[C@H]1C (some centres undefined),?,?,0.89µM*,-26%
Cc1ccc(NC(=O)C2CCN(S(=O)(=O)c3ccc4c(c3)NC(=O)C(C)S4)CC2)cc1Cl (centres undefined),?,.,2.2µM*,-11%
Cc1cnc2ccccc2c1/C=C/c1ccc(N(C)C)cc1,.,.,-28%,-28%
COc1ccccc1N(CC(=O)N/N=C/c1c(O)ccc2ccccc12)S(C)(=O)=O,i,8.9µM*,-20%,-1%
CCn1c(C(=O)N(C2CC2)C2CC2)cc2c3c(ncn3C)c(Nc3cc(C)n(C)n3)nc21,.,-1%,.,.
Nc1nc(-c2ccc(NC(=O)c3ccco3)cc2)cs1,i,16µM*,14%,-26%
O=C(CNCCC1=CCCCC1)Nc1ccc(N2CCCCCC2)cc1,.,?,16µM*,-108%
CCc1ccc(/C=C2/Sc3ccccc3N(CC(=O)NCCCN3CCOCC3)C2=O)cc1,?,.,?,18µM*
Cc1ccc(-n2[nH]c(C)c(C=Nc3ccc4[nH]c(=O)[nH]c4c3)c2=O)cc1,i,-9%,?,13µM*
CC(COc1ccccc1)NN (centres undefined),i,0%,.,.
O=CN1CCCN(C(=O)c2cc(NC(=O)c3ccccc3)cc3ncn(C4CCCC4)c23)CC1,i,.,.,.
CCOC(=O)c1c(CSC(=N)N)n(-c2ccc(C)cc2)c2cc(Br)c(OC(C)=O)cc12,25µM*,?,22µM*,11µM*
Cn1nnnc1Sc1ncnc2scc(-c3ccc([N+](=O)[O-])cc3)c12,16µM*,7.1µM*,13µM*,-103%
CO[C@@]12[C@H](COC(N)=O)C3=C(C(=O)C(C)=C(N)C3=O)N1C[C@@H]1N[C@@H]12,?,1.7µM*!,-4%,0%
CCCCCCCCCCCCCCCCCC(=O)[O][Al],i,.,.,.
CCOC(=O)C1Nc2ccc(C(F)(F)F)cc2C2c3ccccc3CC12 (centres undefined),?,25µM*,?,-101%
